# Experimental data taken from PubChem BioAssay (NCATS).
# “And” between values parts separate entries of the source, which are not always exact repeats. Equal entries are not always repeated.
# Experiment: qHTS profiling for inhibitors of Plasmodium falciparum (3D7) proliferation (AID 743322);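 further: infected erythrocytes exposed to compound for 72 h before lysis; 100% = DMSO vehicle wells and 0% = 0.29 µM artemisinin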
# Conditions: P. falciparum 3D7 proliferation; at 28.7 µM (top of the series) unless noted
# Method in brief: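 Erythrocytes infected with P. falciparum (0.3% parasitemia, 2.5% hematocrit) incubated with compounds 72 h at 37 C, 5% CO2. Lysis with saponin/Triton buffer containing SYBR Green I, overnight at room temperature in the dark; DNA fluorescence (485/535 nm) normalised to 0.29 uM artemisinin and DMSO.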
row,Structure (SMILES),remaining parasite growth % (stronger effect = lower value)
1,Cc1cccc(-c2[nH]ncc2-c2ccc3ncccc3n2)n1,92.9% [at 57.5 µM]
2,CCN(CC)C(=S)SSC(=S)N(CC)CC,99.1%
3,Nc1nc(Cl)nc2c1ncn2[C@H]1C[C@H](O)[C@@H](CO)O1,83.8% [at 57.5 µM]
4,Nc1cccc2c1CN(C1CCC(=O)NC1=O)C2=O (stereo not drawn),98.3% [at 57.5 µM] and 94.5% [at 57.5 µM]
5,Cc1ccc(NC(=O)c2ccc(CN3CCN(C)CC3)cc2)cc1Nc1nccc(-c2cccnc2)n1,1.04%
6,Cc1cccc(C)c1OCC(=O)N[C@@H](Cc1ccccc1)[C@@H](O)C[C@H](Cc1ccccc1)NC(=O)[C@H](C(C)C)N1CCCNC1=O,-1.44%
7,CCOC(=O)C1=C(O)C(=O)N(Cc2ccccc2)C1,34%
8,S=c1nc[nH]c2nc[nH]c12,58.5% [at 57.5 µM]
9,COc1cc(Nc2c(C#N)cnc3cc(OCCCN4CCN(C)CC4)c(OC)cc23)c(Cl)cc1Cl,-0.245%
10,CC(C)C[C@H](NC(=O)[C@H](Cc1ccccc1)NC(=O)c1cnccn1)B(O)O,-0.334%
11,CN(C)c1ccc2nc3ccc(=[N+](C)C)cc-3sc2c1,1.85% [at 57.5 µM]
12,CCc1nc(N)nc(N)c1-c1ccc(Cl)cc1,-1.1%
13,CCN(CCO)CCCC(C)Nc1ccnc2cc(Cl)ccc12 (stereo not drawn),0.834% and 0.742%
